Screens (PubChem BioAssay)
A3A deaminase: APOBEC3A ssDNA deaminase inhibitors, primary screen, selectivity assay for APOBEC3G inhibitor project, biochemical, FAM/TAMRA oligo cleavage fluorescence; DNA dC->dU-editing enzyme APOBEC-3A (Homo sapiens), P31941; 330,000 tested, 0.41% active; recombinant A3A, FAM/TAMRA ssDNA deamination fluorescence; inhibition, % at 20 µM;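 active means at least 40% inhibition at 20 µM here, with at most 30% in a related deaminase screen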;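 further: plate controls were A3A with DMSO for no effect and wells lacking A3A enzyme for full effect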
Target sequence (P31941 whole entry, looked up): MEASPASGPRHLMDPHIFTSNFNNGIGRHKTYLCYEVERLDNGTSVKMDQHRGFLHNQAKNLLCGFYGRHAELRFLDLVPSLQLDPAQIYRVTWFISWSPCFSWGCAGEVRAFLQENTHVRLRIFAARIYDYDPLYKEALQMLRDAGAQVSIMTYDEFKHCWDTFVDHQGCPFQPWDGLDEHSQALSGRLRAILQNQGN
APOBEC3G inh: APOBEC3G DNA deaminase inhibitors, primary screen, biochemical, fluorescence, single-stranded DNA substrate, uHTS; 330,000 tested, 0.28% active; DNA dC->dU-editing enzyme APOBEC-3G (Homo sapiens), Q9HC16; recombinant A3G, ssDNA deamination FAM/TAMRA fluorescence; inhibition, % at 20 µM;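 active means inhibition of at least 40% at 20 µM, with no more than 30% in the related APOBEC3A deaminase screen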;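 further: plate controls were DMSO wells with A3G for no effect and wells lacking A3G enzyme for full effect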
Target sequence (Q9HC16 whole entry, looked up): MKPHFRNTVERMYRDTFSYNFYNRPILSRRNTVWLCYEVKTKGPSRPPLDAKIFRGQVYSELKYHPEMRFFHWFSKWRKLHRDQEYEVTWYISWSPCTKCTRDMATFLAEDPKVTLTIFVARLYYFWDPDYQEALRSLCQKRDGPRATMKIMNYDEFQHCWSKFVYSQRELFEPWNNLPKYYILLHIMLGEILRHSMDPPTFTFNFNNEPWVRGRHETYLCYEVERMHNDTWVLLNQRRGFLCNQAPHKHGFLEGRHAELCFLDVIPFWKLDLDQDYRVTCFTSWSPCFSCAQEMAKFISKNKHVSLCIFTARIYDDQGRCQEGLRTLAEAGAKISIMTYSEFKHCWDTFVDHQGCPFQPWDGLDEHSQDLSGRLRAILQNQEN
ALR H2O2 inh: inhibitors of human ALR sulfhydryl oxidase, primary screen, biochemical, H2O2 detection, HRP-luminol luminescence, single point | FAD-linked sulfhydryl oxidase ALR (Homo sapiens), P55789 | purified ALR, DTT oxidation | inhibition, % (no concentration beside the values) | 290,000 tested, 3.8% active;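 active means mean replicate inhibition above about 79%, with every replicate also reaching it, limit read from the data; inconclusive means only one of the two criteria met; inactive means mean below limit and not every replicate reaching it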
M18AAP inhibitor: PfM18AAP inhibitors, malaria aminopeptidase, primary screen, biochemical, QFRET, recombinant enzyme; M18 aspartyl aminopeptidase (Plasmodium falciparum 3D7); H-Glu-NHMec fluorogenic cleavage; inhibition, % at 7.35 µM; 290,000 tested, 1.2% active; AID 1822, 2009;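 active means inhibition above the campaign mean inhibition over all tested compounds plus 3 SD, cut at about 28% in these data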;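 further: 0% = plate median of test compound wells and 100% = 2 mM ZnCl2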
CR mimetic SO: reduction of superoxide in aged yeast, primary screen, HTS. S. cerevisiae aged cells, superoxide DHE fluorescence; stronger effect = lower value. superoxide response (% of plate mean), % at 10 µM. 330,000 tested, 0.18% active. AID 2690, 2010;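 active means superoxide response under a set limit, about three screen SD below normal, cut at about 65% in these data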;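 further: yeast aged for seven days with compound at 30 °C before DHE staining; 100% = average MFI of all compound-treated wells on the plate with controls excluded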
NRP1-CendR mod: modulators of CendR peptide binding to NRP-1, primary screen, biochemical, fluorescence polarization, uHTS; Neuropilin-1 (Homo sapiens), O14786; FAM-RPARPAR peptide binding to NRP-1; inhibition, % at 25 µM; 360,000 tested, 0.85% active; AID 602438, 2012;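 active means inhibition or corrected inhibition above about 18%, plus a signal ratio from 0.5 to 1.5, limit read from the data, passing the limit was not always enough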
An asterisk follows results filed as active; ? = inconclusive; . = not tested or not shown. A selection: hits, their analogues and other compounds. The true share with any hit is near 5.2%.

SMILES | A3A deaminase | APOBEC3G inh | ALR H2O2 inh | M18AAP inhibitor | CR mimetic SO | NRP1-CendR mod
O=C(CCCNS(=O)(=O)c1cccc2nsnc12)N1CCCCC1 | 4.1 | -0.3 | -11.5 | -0.3 | 111.3 | -2.0
COc1ccc(S(=O)(=O)N(C)c2ccc(C(=O)N3CCCCC3)cc2)cc1OC | -3.2 | -7.5 | 2.5 | 0.8 | 94.2 | -15.7
COc1c(-c2ccc(O)cc2)oc2cc(O)cc(O)c2c1=O | 1.8 | 13.8 | 97.6* | . | 105.5 | 10.8
CC(=O)N1CCN(c2ccc([N+](=O)[O-])cc2)CC1 | 3.0 | -6.0 | 3.5 | -1.6 | 99.8 | 1.0
Cc1c(C(=O)NCc2cccnc2)sc2nc(-c3ccccc3)cn12 | -2.5 | -8.8 | 90.0* | -2.0 | 87.5 | 0.0
CCC(C(=O)Nc1ccc(C(=O)Nc2ccccc2C(=O)O)cc1)c1ccccc1 (stereo not given) | -2.2 | -4.8 | 79.4* | -4.1 | 117.8 | -16.4
O=c1cc(CO)oc(C(Nc2ccccn2)c2ccc(F)cc2)c1O (stereo not given) | -5.4 | 3.0 | 97.7* | 2.3 | 89.9 | 5.5
Cc1sc2nc3c4ccccc4c(NCc4ccco4)nn3c(=O)c2c1C | 2.4 | 12.4 | 97.7* | 21.9 | 106.4 | -36.7
O=C(CSC1=NCCS1)c1ccc(Cl)cc1 | 3.1 | -3.5 | 98.4* | -0.5 | 103.6 | -0.7
CCC(C)Sc1ccc(-c2nc3cc(C)ccn3c2NC2CCCCC2)cc1 (stereo not given) | -0.5 | -6.0 | . | . | 98.3 | -99.8
O=C(CSc1ccncc1)Nc1ccc(S(=O)(=O)Nc2nccs2)cc1 | 9.2 | -0.1 | 99.2* | 2.7 | 96.1 | -19.1
CC1CN(CC(O)COc2ccccc2C(C)(C)C)CC(C)O1 (stereo not given) | -5.1 | -10.0 | -9.8 | 0.4 | 86.1 | -6.0
Cc1ccc(C(=O)O/N=C(\N)c2ccccn2)c(Cl)c1 | 1.0 | -6.3 | 91.0* | 1.3 | 102.0 | 0.6
CCC(O)C(C)(C)C (stereo not given) | -3.2 | -10.4 | 22.6 | . | 87.3 | -1.6
CCOc1ccc(/C=C/C(=O)OCC(=O)Nc2cccc(S(=O)(=O)N3CCCC3)c2)cc1 | 1.2 | -8.1 | -6.3 | . | 96.4 | 10.9
Cc1nnnn1CC(=O)Nc1ccccc1[N+](=O)[O-] | 5.1 | -1.9 | . | -0.3 | 98.3 | -1.9
COc1ccc(C(C2C(=O)CC(C)(C)CC2=O)C2C(=O)CC(C)(C)CC2=O)cc1COCC(F)(F)F | 5.0 | 0.2 | 98.6* | -1.1 | 87.7 | 3.8
COc1cccc(N2CCN(S(=O)(=O)c3cn(C)cn3)CC2)c1 | -2.4 | -2.1 | 95.9* | -19.1 | 98.4 | 10.3
CC(C)c1ccc(NC2CCCN(C(=O)c3cc(C(C)C)[nH]n3)C2)cc1 (stereo not given) | 0.4 | -0.8 | . | 4.9 | . | 10.6
Cc1ccc(C(=O)Nc2ccccc2C(=O)O)cc1S(=O)(=O)Nc1ccc(Br)cc1 | 4.2 | -1.1 | 98.3* | . | 99.9 | -26.9
CCOn1c(=O)c(-c2ccc(OC)c(OC)c2)[n+]([O-])c2ccccc21 | -0.7 | -0.8 | -1.0 | 2.8 | 103.9 | -3.4
CC1=NN(C(N)=S)C(=O)C1N=Nc1ccc([N+](=O)[O-])cc1 (stereo not given) | 13.0 | 13.5 | 79.1* | 3.5 | 104.3 | -0.6
O=C(Nc1cnn(Cc2ccc(F)cc2)c1)c1noc2c1CCCC2 | 1.6 | -5.5 | -1.9 | 3.4 | 101.8 | 15.6
O=C(C1CCCCC1)N1C[C@@H](n2cc(-c3ccc(F)cc3)nn2)[C@H](O)C[C@@H]1c1ccc(Cl)cc1 | . | . | . | . | . | 1.0
Cn1c(Oc2ccc(Cl)c3cccnc23)nc2c1c(=O)n(Cc1ccccc1Cl)c(=O)n2C | . | . | . | -9.8 | . | .
SMILES | A3A deaminase | APOBEC3G inh | ALR H2O2 inh | M18AAP inhibitor | CR mimetic SO | NRP1-CendR mod
CC(C)(C)c1ccc(COC(=O)CNC(=O)CNC(=O)Cc2ccccc2)cc1 | -6.8 | -8.1 | -1.8 | 3.4 | 109.3 | -4.7
NC(=O)N/N=C/c1c(O)ccc2oc3c(c12)CCCC3 | 1.7 | 0.9 | . | 26.2 | 109.7 | 4.3
CC1=NN(c2ccccc2)C(=O)/C1=C/c1cccc(C)c1 | -3.1 | -11.3 | 94.4* | 10.1 | 90.7 | -2.5
CCn1c(N)c(C(=O)NCc2cccnc2)sc1=S | -1.8 | -6.7 | 98.5* | 10.3 | 89.7 | 25.8*
Nc1ccccc1C#Cc1ccc2[nH]ccc2c1 | -4.7 | -13.4 | 97.5* | . | 100.0 | 4.0
CC(=O)c1cccc(Oc2cc(NN3CCCCC3)c([N+](=O)[O-])cc2[N+](=O)[O-])c1 | 1.4 | 4.5 | 92.8* | 4.1 | 87.5 | 0.4
CC(C(=O)N(C)C1CCS(=O)(=O)C1)N1C(=O)/C(=C/c2ccc(F)cc2)SC1=S (stereo not given) | 1.7 | 1.9 | -2.1 | 13.8 | 105.3 | -0.1
O=C(NC(Cc1ccccc1)C(=O)O)/C(=C/c1cccc([N+](=O)[O-])c1)NC(=O)c1cccc(Br)c1 (stereo not given) | -0.7 | -7.0 | 98.0* | 6.4 | 89.9 | 6.8
O=C1C2C3C=CC(C3)C2C(=O)N1CNc1ccc(O)cc1 (stereo not given) | 0.7 | 4.0 | 99.1* | . | 103.9 | .
CSc1nncc(/C(C)=N\Nc2cccc(C)c2)n1 | -21.2 | 38.2 | 16.4 | 6.7 | 116.6 | 9.8
Cc1[nH]n2c(=O)cc(-c3ccc([N+](=O)[O-])cc3)nc2c1-c1ccccc1 | -0.9 | -1.1 | 89.3* | -8.8 | 97.8 | 6.6
Cc1cc(C)n2nc(C(=O)OCC(=O)N(CC(C)C)C3CCS(=O)(=O)C3)nc2n1 (stereo not given) | -3.0 | -5.6 | -0.9 | . | 92.8 | 13.4
O=C(NC1CCCCC1)C(c1ccccc1)N1CCc2ccccc21 (stereo not given) | -2.7 | -0.9 | 97.8* | 6.3 | 88.9 | 10.4
Nc1ccccc1C#Cc1ccccc1 | -1.9 | -4.7 | 5.1 | -3.3 | . | 7.8
COc1ccc(-c2n[nH]c(=S)o2)c(OC)c1 | -5.0 | -1.0 | 89.6* | -3.5 | 120.9 | 13.2
CC1=C/C(=N\OS(=O)(=O)c2ccccc2)C(C(C)C)=CC1=O | . | . | 98.0* | 5.0 | 107.1 | -4.0
CCC(COC)NCc1cn(-c2ccc(F)cc2F)nc1-c1ccccc1C (stereo not given) | 4.4 | 0.5 | . | 3.4 | 95.8 | 25.7*
Cc1nc2sccn2c(=O)c1S(=O)(=O)N1CCN(c2cccc(C(F)(F)F)c2)CC1 | -3.1 | -1.6 | 1.3 | -16.9 | 113.8 | 2.5
O=C(Nc1n[nH]c(=S)s1)c1ccc2ccccc2c1 | -5.8 | 21.8 | 97.9* | 7.3 | 96.8 | 4.3
